PubChem BioAssay (NCI)
The panel holds about 83,000 compounds, 20% with a hit somewhere; the sample as a whole holds those more often.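 The endpoint reported here, percent growth, reads 100 for growth as untreated, 0 for no net growth and -100 for all cells dead.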 Unmarked numbers belong to inactive results. Active and inactive are the calls of the source. How the source made its calls: active means growth percent below 10; inactive means the rest.

What follows are compounds tested on HCC-2998 colon (assay: NCI-60 one-dose screen, 48 h (100 = growth as untreated, 0 = no growth, -100 = all killed)). Settings: 10 µM unless noted.

Row | SMILES | growth
1 | COc1cc(C2CC(c3ccccc3)=NN2C=O)ccc1Oc1nc2c(c(=O)n(C)c(=O)n2C)n1C (stereo not drawn) | 77.6%
2 | COc1ccc2[nH]cc(C3(c4c[nH]c5ccc(OC)cc45)C(=O)Nc4ccc(F)cc43)c2c1 | 72%
3 | CC1=CC(=O)OC1C/C=C(\C)CCC1[C@@]2(C)CCC[C@@](C)(C(=O)O)C2CC[C@@]1(C)O (stereo partly drawn) | 44%
4 | CC1=C(/C=C/C(C)=C/C=C(C(=O)O)\C(C)=C\C(=O)O)C(C)(C)CCC1 | 108%
5 | CCN(CCC#N)c1ccccc1 | 109%
6 | CCCCOC(=O)c1cc(O)c(O)c(O)c1 | 92.5%
7 | COc1cccc(-c2nc3sccn3c2-c2ccnc(NCCN3CCCNS3(=O)=O)n2)c1 | 118%
8 | CC(=O)Oc1ccccc1C(=O)Nc1ncc([N+](=O)[O-])s1 | 23.3%
9 | Cc1ccc([C@H]2c3[nH]c4ccccc4c3C[C@H]3C(=O)N(CCCCCCC(=O)NO)CC(=O)N23)cc1 | 55.6%
10 | COc1ccc(-c2cc(-c3cn(-c4cccc(Cl)c4)nc3-c3ccc(OC)cc3)[nH]c(=S)n2)cc1 | 55.2%
11 | CCn1c(Cc2ccccc2Nc2c(Cl)cccc2Cl)nnc1SCC(=O)Nc1ccccc1C(F)(F)F | 99.9%
12 | COc1cc(/C=C/c2cc(/C=C/c3ccc(O)c(OC)c3)n(C(=O)c3ccccc3Br)n2)ccc1O | 40.9%
13 | CCOC(=O)C(Cc1ccccc1)n1c(O)c(/C=N/c2ncc(Cc3ccc(Cl)cc3Cl)s2)sc1=S (stereo not drawn) | 16.5%
14 | Cc1nn(-c2cccc(Cl)c2)c(C)c1N=Nc1ccc(Br)cc1 | 100%
15 | O=C(N/N=C\c1cc(Br)ccc1O)c1ccncc1 | 42.7%
16 | CC(C)OC1OC(OC(C)C)C(OC(C)C)OC1OC(C)C (stereo not drawn) | 121%
17 | COc1ccc2c(c1)C1=NN(C(=O)CO)[C@H](c3ccc(OC(F)(F)F)cc3)[C@@H]1CC2 | 91.9%
18 | Cn1c(-c2ccccc2)cc(=O)n1-c1ccccc1 | 100%
19 | CC(C)(C)c1ccc(C(=O)Nc2sc3cc(O)ccc3c2C(N)=O)cc1 | 88.2%

Row | SMILES | growth
20 | O=C1N(Cc2ccccc2Cl)c2ccccc2C12NN=C(c1ccccc1)S2 (stereo not drawn) | 73.7%
21 | CC(=O)c1ccc(N2C(=O)c3ccc(Oc4ccccc4)cc3C2=O)cc1 | 99.4%
22 | CC1CCCN(CCCCOc2ccc(-c3ccc(C#N)cc3)cc2)C1 (stereo not drawn) | 86.6%
23 | CNC(=O)c1c(NC(=O)c2cccc(C(F)(F)F)c2)sc2c1CCC(=O)C2 | -33.3% (active)
24 | OC(COCc1ccccc1)COCc1ccccc1 | 97.9%
25 | CN1CCCN(CCNc2nccc(-c3c(-c4cccc(O)c4)nc4sccn34)n2)S1(=O)=O | 74.8%
26 | CC(=O)NC1C(O[C@H]2C[C@H]3[C@@H]4CC=C5C[C@@H](O)CC[C@]5(C)[C@H]4CC[C@]3(C)[C@H]2[C@H](C)C(=O)CCC(C)C)OCC(O)C1O (stereo partly drawn) | 89.5%
27 | CN(C)c1nc(-c2cccs2)n2nc(-c3ccc(Cl)cc3)cc2n1 | 48.9%
28 | O=C1NN(C(=O)c2ccccc2)C(c2ccc(Cl)c(Cl)c2)=C/C1=C\c1ccccc1[N+](=O)[O-] | -20.5% [6.75 µM] (active)
29 | COc1ccc(C(=O)OC2C(OC3C(O)COC(O[C@H]4C[C@H]5[C@@H]6CC=C7C[C@@H](O)CC[C@]7(C)[C@H]6CC[C@]5(C)[C@H]4[C@H](C)C(=O)CCC(C)C)C3OC(=O)C(C)C)OCC(O)C2O)cc1 (stereo partly drawn) | 59%
30 | CCSCC1CC(O)(c2ccccc2)C(c2ccccc2)C(c2ccc(F)cc2)O1 (stereo not drawn) | 2.23% (active)
31 | Nc1c(N)c2ccccc2c2ccccc12 | 103%
32 | Cc1csc(N/N=C/c2ccncc2)n1 | 99.9%
33 | COc1ccc(-c2cc(C(=O)Nc3ccc(C)cc3)nc3[nH]c(=O)sc23)cc1 | 76.7%
34 | COc1ccccc1-[n+]1cc(-c2ccc(-c3ccccc3)cc2)n2c1CCCCC2 | 21.5%
35 | COc1ccc(/C=N/NC(N)=S)c(OC)n1 | 115%
36 | Nc1c(Br)cc2c(c1Br)Cc1cc(Cl)ccc1-2 | 102%
37 | Nc1nc(NC2CC2)cc(-c2cccc(Cl)c2Cl)n1 | 55.8%
38 | COc1cc2c(c(OC)c1O)C(=O)C(OC)C(c1ccc(O)c(O)c1)O2 (stereo not drawn) | 20.1%
